The record followed here is the supplement of paper PMC6555819.

Holding throughout (assay): PBM binding z-score (relative to random genomic background probes); higher = stronger binding; sequences stand for … in GC…GCGATTGACAGCGTAGAATGAAGG
For assay [1], the system named is PPARg:RXRa DBDmut IVT, anti-RXR (DBD mutation: RXRa K156A/R161A, NR concentration 270 nM, RXRa partner concentration 90 nM). The procedure, abridged:
(§1)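 On custom Agilent 4×180K arrays, double-stranded probes with 34-nt variable regions carried direct-repeat seeds, single-nucleotide variants, half-site ablations or random human genomic background. Ligand-free nuclear receptor dimers were applied for 1 h, and binding was read with antibodies against each partner (one per run). Binding z-scores come from regression-normalized fluorescence, with the random background probes as reference.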

In assay [2] the test system is PPARg:RXRa IVT, anti-PPARg (NR concentration 270 nM, RXRa partner concentration 90 nM). In short, it runs like this:
as §1

Assay [3] deals with PPARg DBDmut:RXRa IVT, anti-PPARg (DBD mutation: PPARg1 K132A/R137A, NR concentration 270 nM, RXRa partner concentration 90 nM). The procedure, abridged:
as §1

The test system of assay [4] is PPARg DBDmut IVT, anti-PPARg (DBD mutation: PPARg1 K132A/R137A, NR concentration 270 nM). The procedure, abridged:
as §1

Assay [5] relates to PPARg homodimer (NR concentration 180 nM). In short, it runs like this:
as §1

The test system of assay [6] is PXR:RXRa (NR concentration 270 nM, RXRa partner concentration 90 nM). The procedure, abridged: as §1
The test system of assay [7] is PXR homodimer (NR concentration 270 nM). In short, it runs like this: as §1
Assay [8] relates to RARa:RXR (NR concentration 270 nM, RXRa partner concentration 90 nM). In short, it runs like this:
as §1

In assay [9] the test system is RARa homodimer (NR concentration 270 nM). The procedure, abridged:
as §1

The test system of assay [10] is RARb:RXRa (NR concentration 270 nM, RXRa partner concentration 90 nM). In short, it runs like this: as §1
For assay [11], the system named is RARb homodimer (NR concentration 270 nM). In short, it runs like this: as §1
Assay [12] has as its system RARg:RXRa (NR concentration 270 nM, RXRa partner concentration 90 nM). In short, it runs like this:
as §1

For assay [13], the system named is RARg homodimer (NR concentration 270 nM). In short, it runs like this: as §1
For assay [14], the system named is RXRa DBDmut IVT, anti-RXR (DBD mutation: RXRa K156A/R161A, NR concentration 90 nM). In short, it runs like this: as §1
The test system of assay [15] is RXRa homodimer (NR concentration 180 nM). The procedure, abridged: as §1
Assay [16] deals with THRa:RXRa (NR concentration 90 nM, RXRa partner concentration 90 nM). The procedure, abridged:
as §1

Assay [17] has as its system THRa homodimer (NR concentration 90 nM). In short, it runs like this: as §1
The subject of assay [18] is VDR homodimer (NR concentration 270 nM). The procedure, abridged:
as §1

Regarding TAGCCTAGGTCAGATCGGGCCAGTGTACGCTATA, the PBM binding z-score is 0.622 in assay [1]; 1.31 in assay [2]; -1.37 in [3]; -0.791 in [4]; -0.0708 in assay [5]; 1.18 in assay [6]. For the same sequence, the PBM binding z-score in assay [7] was -1.04; in assay [8] it was 1.19; in assay [9], -1.04; in assay [10], 3.04; in assay [11], 2.17; in assay [12] it was 2.57. In addition, the PBM binding z-score in assay [13] is 3.6; in [14], -0.434; in [15], 1.23; in assay [16], 4.03; in [17], -0.0774; in [18] it was -0.614.
As to AGTCAAAGTTCAGGACGAGGTAACGTAGAGCACG, the PBM binding z-score in assay [1] was 0.103; in assay [2] it was 2.2; in assay [3], 0.482; in assay [4], 0.536; in [5], 1.57; in [6], 2.79. Further, the PBM binding z-score in [7] was determined as 0.943; in assay [8], 2.87; in assay [9], 0.443; in [10], 4.25; in assay [11] it was 3.39; in [12], 4.8. Further, the PBM binding z-score is 4.77 in [13]; 2.61 in assay [14]; 3.06 in [15]; 4.07 in assay [16]; 1.71 in [17]; 2.15 in assay [18].
Turning to CCAGACAGTTGAAAGGTAACTCAGTCTGGTACGC, the PBM binding z-score in [1] was 0.0148; in assay [2], 0.0044; in assay [3] it was -0.176; in assay [4] it was -0.589; in assay [5], 0.762; in [6], 0.219. Besides, the PBM binding z-score is 0.144 in assay [7]; 0.485 in assay [8]; 0.568 in assay [9]; 0.56 in assay [10]; 0.351 in assay [11]; 0.456 in [12]. The PBM binding z-score was 0.357 in [13]; 0.511 in assay [14]; 0.993 in assay [15]; 0.38 in [16]; -0.129 in assay [17]; -0.355 in assay [18].
Consider ATCTCTAGGTAAAGATAGTTCAGTGGATGCAAAT, for which the PBM binding z-score amounted to 1.85 in assay [1]; 1.54 in assay [2]; 0.905 in assay [3]; 0.158 in [4]; 0.189 in assay [5]; 0.971 in assay [6]. Besides, the PBM binding z-score came out at 0.373 in assay [7]; 0.0212 in assay [8]; 1.18 in [9]; 0.718 in [10]; 0.847 in assay [11]; 0.4 in [12]. Moreover, the PBM binding z-score in assay [13] was 0.785; in [14], -0.122; in assay [15], 0.17; in [16] it was 0.667; in assay [17], 0.0913; in assay [18], 0.205.
TCGAGTAGGTTACCAATGGGGCATTCAACTTTCT: the PBM binding z-score in [1] was 3.18; in [2], 3.11; in assay [3], -0.0959; in assay [4], -0.457; in [5] it was 0.301; in assay [6] it was 0.506. Besides, the PBM binding z-score in assay [7] is -0.241; in [8], 0.916; in [9] it was -0.285; in assay [10], 1.14; in assay [11], 1.11; in assay [12] it was 1.49. For the same sequence, the PBM binding z-score in assay [13] was 0.547; in assay [14], 0.496; in [15] it was 1.01; in [16] it was 0.551; in [17] it was -0.246; in assay [18], -0.194.
In the case of CTACCAAGGTGAAAAAGGTCGTTGATTACTATTC, the PBM binding z-score is 1.42 in [1]; 1.39 in [2]; 0.0289 in [3]; -0.0502 in [4]; 0.878 in assay [5]; 2.31 in assay [6]. The PBM binding z-score in [7] was 1.09; in assay [8] it was 2.56; in [9], 0.555; in assay [10] it was 2.02; in assay [11], 2.39; in assay [12] it was 2.01. Moreover, the PBM binding z-score in assay [13] is 1.33; in [14] it was 1.01; in [15], 2.21; in assay [16] it was 2.42; in assay [17], 0.518; in [18] it was 1.4.
Regarding GCTAGCAGGCCATTTGGGTCGCTCAATGACGGGC, the PBM binding z-score in assay [1] was 0.479; in assay [2] it was 0.26; in [3] it was -1.18; in assay [4], -1.25; in assay [5], -1.01; in assay [6], -0.81. Besides, the PBM binding z-score was -0.85 in assay [7]; -0.542 in [8]; -1.69 in [9]; -0.0207 in assay [10]; -0.128 in assay [11]; -0.381 in assay [12]. Besides, the PBM binding z-score is -0.146 in assay [13]; -0.286 in [14]; -0.42 in [15]; -0.00184 in [16]; -0.914 in [17]; -0.635 in assay [18].
AATACAGGGTCATCGTAGGCGAGAGTACGCACAG: the PBM binding z-score in assay [1] stood at 2.84; in assay [2] it was 4.14; in assay [3], 3.29; in assay [4] it was 1.01; in [5], 2.21; in assay [6] it was 4.29. Moreover, the PBM binding z-score in assay [7] came out at 1.03; in assay [8] it was 5.1; in assay [9], 1.25; in assay [10], 4.37; in [11], 3.47; in assay [12] it was 5.58. Moreover, the PBM binding z-score was 4.77 in [13]; 3.52 in assay [14]; 6.54 in assay [15]; 4.45 in assay [16]; 1.32 in assay [17]; 3.54 in assay [18].
